# Experimental data published in PubChem BioAssay.
# The source made the active and inactive calls.
# Columns and labels:
# [1] = small-molecule microarray binders of probe aShh, primary screen, biochemical, biotinylated probe, 635/667 nm fluorescence (AID 1114); details: higher = more signal;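 further: probe is biotin-labelled aShh protein from a stem cell growth factor screen; measures binding of labelled protein to compounds printed on the slide; score merges feature fluorescence at 667 nm with signal-to-noise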
# [2] = small-molecule microarray binders of probe aNog, primary screen, biochemical, biotinylated probe, 635/667 nm fluorescence (AID 1115); details: higher = more signal;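 further: probe is biotinylated aNog protein used at 0.15 µg/mL for 1 h at 4 C; z-score combines 667 nm fluorescence of each spot with its signal to noise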
# [3] = target: Torsin-1A-interacting protein 1 (Homo sapiens) (UniProt Q5JTV8); test: LAP1 binders from COS7 cell lysate, primary screen, small-molecule microarray, 635/667 nm fluorescence (AID 1116); details: COS7-hLAP1 lysate binding, 635 nm fluorescence, higher = more signal
# Albumin (Bos taurus) = Albumin (Bos taurus) (UniProt P02769); test: bovine serum albumin binders on microarray, profiling panel, artefact control for SMM control protein annotation, biochemical, small-molecule microarray, Alexa647 label, 635/667 nm fluorescence (AID 1118); details: BSA-A647 binding, fluorescence 635 nm, higher = more signal;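 further: score merges 667 nm emission intensity and signal-to-noise per printed compound spot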
# [4] = small-molecule microarray binders of probe aXIP, primary screen, biochemical, NeuroSMM set, 635/667 nm fluorescence (AID 1119); details: higher = more signal, called active from +8 up or from −8 down;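 further: probe is the protein aXip251-270 applied at 1 µg/mL to compound-printed slides; binding of probe to printed compounds measured as 667 nm fluorescence plus signal to noise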
# [5] = small-molecule binders of probe aNOTCH3, primary screen, biochemical, small-molecule microarray, 635/667 nm fluorescence (AID 1120); details: higher = more signal;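 further: probe is a biotin-tagged antibody raised against NOTCH3 rather than NOTCH3 protein; score merges spot fluorescence near 667 nm with spot signal to noise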
# [6] = small-molecule binders of probe aNOTCH2, primary screen, biochemical, small-molecule microarray, 635/667 nm fluorescence (AID 1121); details: higher = more signal;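 further: score merges feature fluorescence read at 667 nm with its signal to noise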
# [7] = target: Carbonic anhydrase 2 (Homo sapiens) (UniProt P00918); test: CAII small-molecule binders, profiling panel, biochemical, small-molecule microarray, Alexa647-labelled CAII (AID 1122); details: CAII-A647 binding fluorescence, higher = more signal
# [8] = COS7 lysate on small-molecule microarray, probe aHis, 635 nm (AID 1123); details: COS7 cell lysate, fluorescence, higher = more signal;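 further: z-score combines 667nm fluorescence intensity with signal-to-noise per printed compound spot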
# [9] = compound binding in COS7 lysate, probe aLAP1, primary screen, cell lysate, small-molecule microarray (AID 1124); details: probe aLAP1, fluorescence, higher = more signal;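 further: lysate comes from COS7 cells expressing LAP1 and is applied at 0.3 µg/mL; score merges spot fluorescence near 667 nm with signal-to-noise over triplicate slides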
# Sam68 (KHDRBS1) = test: Sam68 small-molecule binders, primary screen, biochemical, small-molecule microarray, 635 nm fluorescence (AID 1125); details: small-molecule microarray binding, higher = more signal;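 further: score merges 667 nm channel intensity with signal to noise over triplicate slides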
# [10] = system: Chordin-like protein 2 (CHRDL2); test: CHRDL2 small-molecule binders, primary screen, biochemical, small-molecule microarray, 635 nm fluorescence (AID 1126); details: small-molecule microarray binding, fluorescence 635 nm; higher = more signal;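 further: printed compound slides probed with Chrdl2 protein at 4 µg/mL for 1 h at 4 C; score merges 667 nm emission intensity with signal to noise over three replicate slides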
# [11] = target: Concanavalin-A (Canavalia ensiformis) (UniProt P02866); test: ConA small-molecule binders, primary screen, artefact control for SMM control protein annotation, biochemical, small-molecule microarray, Alexa647 label, 635 nm (AID 1127); details: ConA-A647 binding fluorescence, higher = more signal;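 further: z combines 667 nm emission intensity with signal-to-noise across three replicate slides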
# [12] = anti-His antibody binders, primary screen, artefact control for SMM control protein annotation, biochemical, small-molecule microarray, 635 nm fluorescence (AID 1128); details: anti-His Alexa647 antibody binding, higher = more signal;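 further: score merges feature fluorescence with signal-to-noise for each printed compound spot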
# [13] = system: Human papillomavirus type 1a E7 protein (residues 1-88); test: HPV1a E7 small-molecule binders, primary screen, biochemical, small-molecule microarray, residues 1-88, 635 nm (AID 1129); details: small-molecule microarray binding, fluorescence 635 nm; higher = more signal
# [14] = target: Focal adhesion kinase 1 (Homo sapiens) (UniProt Q05397); test: small-molecule microarray binders of FAK, primary screen, biochemical, 635/667 nm fluorescence, BSA, DTT (AID 1130); details: PTK2 binding, 635 nm fluorescence, higher = more signal;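 further: composite of spot emission at 667 nm and signal to noise over triplicate slides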
# [15] = system: Fibrinogen (Alexa647-labelled); test: fibrinogen binders on compound microarrays, profiling panel, artefact control for SMM control-protein annotation, biochemical, small-molecule microarray, 635/667 nm fluorescence (AID 1131); details: fibrinogen-A647 binding fluorescence, higher = more signal;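 further: z-score merges 667 nm fluorescence with per-spot signal-to-noise over triplicate slides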
# [16] = target: Follistatin (Homo sapiens) (UniProt P19883); test: follistatin binders on small-molecule microarrays, primary screen, biochemical, small-molecule microarray, 635/667 nm fluorescence (AID 1132); details: FST binding, 635 nm fluorescence, higher = more signal
# [17] = target: Fibroblast growth factor 2 (Homo sapiens) (UniProt P09038); test: FGF2 binders on small-molecule microarrays, primary screen, biochemical, small-molecule microarray, 635/667 nm fluorescence (AID 1133); details: small-molecule microarray binding, FGF2, fluorescence 635/667; higher = more signal
# [18] = mitochondrial membrane potential change in A549 cells, profiling panel, cell-based, JC-1 fluorescence, basal, 24 h, 100 nL (AID 1138); details: higher = more signal;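 further: A549 lung adenocarcinoma cells under basal conditions with no added stimulus; test concentration not given here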
# Concanavalin-A (Canavalia ensiformis), sequence (P02866 whole entry, looked up): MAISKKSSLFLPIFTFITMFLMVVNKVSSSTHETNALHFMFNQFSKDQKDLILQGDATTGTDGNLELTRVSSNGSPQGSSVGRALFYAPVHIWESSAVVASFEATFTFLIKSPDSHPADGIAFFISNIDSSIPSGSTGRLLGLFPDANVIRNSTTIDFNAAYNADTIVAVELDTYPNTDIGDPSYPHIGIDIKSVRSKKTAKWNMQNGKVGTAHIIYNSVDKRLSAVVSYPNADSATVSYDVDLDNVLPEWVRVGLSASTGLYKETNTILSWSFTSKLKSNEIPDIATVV
# Follistatin (Homo sapiens), sequence (P19883 whole entry, looked up): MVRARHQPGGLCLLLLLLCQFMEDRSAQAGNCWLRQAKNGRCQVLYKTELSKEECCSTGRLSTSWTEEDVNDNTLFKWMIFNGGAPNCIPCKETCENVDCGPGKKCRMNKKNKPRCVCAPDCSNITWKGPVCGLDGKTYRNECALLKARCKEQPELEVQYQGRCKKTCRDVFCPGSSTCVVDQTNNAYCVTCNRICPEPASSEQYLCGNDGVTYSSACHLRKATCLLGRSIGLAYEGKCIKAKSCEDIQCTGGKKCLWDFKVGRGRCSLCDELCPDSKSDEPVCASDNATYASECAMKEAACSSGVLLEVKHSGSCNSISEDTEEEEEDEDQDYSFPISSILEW
# Focal adhesion kinase 1 (Homo sapiens), sequence (Q05397 whole entry, looked up): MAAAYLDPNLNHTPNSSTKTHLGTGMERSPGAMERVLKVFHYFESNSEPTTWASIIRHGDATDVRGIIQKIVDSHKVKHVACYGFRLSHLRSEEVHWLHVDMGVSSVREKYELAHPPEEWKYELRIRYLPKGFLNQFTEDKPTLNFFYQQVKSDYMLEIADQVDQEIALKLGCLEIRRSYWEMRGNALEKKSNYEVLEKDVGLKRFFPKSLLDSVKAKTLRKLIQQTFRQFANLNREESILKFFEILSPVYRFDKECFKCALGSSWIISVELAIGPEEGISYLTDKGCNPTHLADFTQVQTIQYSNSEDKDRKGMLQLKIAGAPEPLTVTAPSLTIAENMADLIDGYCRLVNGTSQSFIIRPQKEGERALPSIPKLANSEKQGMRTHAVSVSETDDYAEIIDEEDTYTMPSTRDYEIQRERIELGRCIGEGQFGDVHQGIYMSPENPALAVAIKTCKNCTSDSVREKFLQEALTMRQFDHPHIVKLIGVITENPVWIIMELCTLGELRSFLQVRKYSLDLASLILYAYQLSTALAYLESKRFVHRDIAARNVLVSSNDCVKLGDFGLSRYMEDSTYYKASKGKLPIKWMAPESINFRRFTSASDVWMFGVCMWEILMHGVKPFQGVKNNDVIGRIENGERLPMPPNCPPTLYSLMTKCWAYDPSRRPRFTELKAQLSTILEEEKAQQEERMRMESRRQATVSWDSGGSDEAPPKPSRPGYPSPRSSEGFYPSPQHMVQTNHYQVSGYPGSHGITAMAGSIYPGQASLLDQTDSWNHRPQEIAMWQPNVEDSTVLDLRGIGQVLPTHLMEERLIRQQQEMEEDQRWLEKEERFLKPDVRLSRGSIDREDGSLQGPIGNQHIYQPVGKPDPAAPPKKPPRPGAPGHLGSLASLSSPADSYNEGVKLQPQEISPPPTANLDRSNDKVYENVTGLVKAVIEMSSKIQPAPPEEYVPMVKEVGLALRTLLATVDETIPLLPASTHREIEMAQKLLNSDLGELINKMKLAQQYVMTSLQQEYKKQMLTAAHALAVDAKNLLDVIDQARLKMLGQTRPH
# Albumin (Bos taurus), sequence (P02769 whole entry, looked up): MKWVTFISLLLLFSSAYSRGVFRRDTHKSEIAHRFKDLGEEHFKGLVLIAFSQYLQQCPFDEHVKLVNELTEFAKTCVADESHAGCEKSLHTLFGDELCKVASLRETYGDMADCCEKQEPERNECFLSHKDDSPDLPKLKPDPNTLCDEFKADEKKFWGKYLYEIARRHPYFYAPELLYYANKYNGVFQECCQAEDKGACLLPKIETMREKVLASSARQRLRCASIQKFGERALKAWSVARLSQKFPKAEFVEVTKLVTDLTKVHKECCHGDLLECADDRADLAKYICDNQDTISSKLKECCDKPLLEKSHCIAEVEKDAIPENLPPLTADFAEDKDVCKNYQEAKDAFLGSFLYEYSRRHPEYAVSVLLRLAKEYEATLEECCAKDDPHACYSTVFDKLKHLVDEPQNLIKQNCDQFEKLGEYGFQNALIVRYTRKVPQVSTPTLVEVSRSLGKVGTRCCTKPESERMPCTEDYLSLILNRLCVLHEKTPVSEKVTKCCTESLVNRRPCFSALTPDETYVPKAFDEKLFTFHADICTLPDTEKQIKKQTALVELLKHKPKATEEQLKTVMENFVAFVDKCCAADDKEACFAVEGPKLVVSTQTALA
# Fibroblast growth factor 2 (Homo sapiens), sequence (P09038 whole entry, looked up): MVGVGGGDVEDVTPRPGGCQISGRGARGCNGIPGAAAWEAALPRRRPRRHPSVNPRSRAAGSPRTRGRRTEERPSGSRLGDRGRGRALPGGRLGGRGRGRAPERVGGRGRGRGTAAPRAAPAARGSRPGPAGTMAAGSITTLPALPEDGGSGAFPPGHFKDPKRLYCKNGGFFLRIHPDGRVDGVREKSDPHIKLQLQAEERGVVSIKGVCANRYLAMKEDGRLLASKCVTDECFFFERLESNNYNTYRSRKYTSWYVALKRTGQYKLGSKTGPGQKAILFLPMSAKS
# Torsin-1A-interacting protein 1 (Homo sapiens), sequence (Q5JTV8 whole entry, looked up): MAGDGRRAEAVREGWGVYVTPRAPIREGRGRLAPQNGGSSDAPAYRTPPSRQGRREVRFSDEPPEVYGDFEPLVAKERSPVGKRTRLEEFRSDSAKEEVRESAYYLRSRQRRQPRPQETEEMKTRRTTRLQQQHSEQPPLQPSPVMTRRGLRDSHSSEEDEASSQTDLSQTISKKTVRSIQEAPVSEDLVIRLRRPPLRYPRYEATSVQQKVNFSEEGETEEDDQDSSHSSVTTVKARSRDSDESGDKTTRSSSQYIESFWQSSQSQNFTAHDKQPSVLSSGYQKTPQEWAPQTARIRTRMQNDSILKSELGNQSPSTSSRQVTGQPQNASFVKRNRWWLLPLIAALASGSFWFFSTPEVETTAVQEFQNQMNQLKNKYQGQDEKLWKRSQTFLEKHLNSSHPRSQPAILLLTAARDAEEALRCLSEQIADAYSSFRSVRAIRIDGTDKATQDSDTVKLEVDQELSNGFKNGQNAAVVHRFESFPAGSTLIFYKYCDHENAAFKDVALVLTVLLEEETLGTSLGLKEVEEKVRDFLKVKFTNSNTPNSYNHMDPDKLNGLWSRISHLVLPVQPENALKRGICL
Compound,composite z-score [1],composite z-score [2],composite z-score [3],composite z-score (Albumin (Bos taurus)),composite Z-score [4],composite z-score [5],composite z-score [6],composite z-score [7],composite z-score [8],composite z-score [9],composite z-score (Sam68 (KHDRBS1)),composite z-score [10],composite z-score [11],composite z-score [12],composite z-score [13],composite z-score [14],composite z-score [15],composite z-score [16],composite z-score [17],z-score [18]
C=C(CCCC)/C(=C/C[C@H](OC(=O)c1ccncc1)c1ccc(CO)o1)c1cnc2ccccc2c1,0.0898,0.995,0.731,0.295,-0.0961 (inactive),0.227,-0.0942,0.84,0.368,0.0647,1.3,0.699,1.04,0.475,1.18,0.291,0.0311,1.38,0.722,1.45
C=CCOC(=O)[C@H]1[C@@H]2C(=O)O[C@@H](c3ccccc3)[C@@H](c3ccccc3)N2[C@@H](c2ccc(OCCOC(=O)[C@H]3C[C@H]4C(=O)N5CCC[C@H]5C(=O)N4[C@H]3c3cccc(OCCO)c3)cc2)[C@]12C(=O)Nc1ccccc12,0.263,0.228,0.925,-0.592,1.51 (inactive),-0.0647,-0.0424,0.466,2.31,-0.103,1.31,1.37,0.96,1.34,1.16,0.903,0.47,1.34,1.57,-0.851
C=CCC(OC(C)=O)[C@@H]1[C@@H](N(Cc2ccc(-c3ccccc3)cc2)C(=O)c2ccc(-c3ccccc3)cc2)c2cc(OCCCO)ccc2N1C(=O)c1ccc(-c2ccccc2)cc1 (stereo not given in full),-0.324,0.347,0.315,0.0452,-0.254 (inactive),0.11,0.0086,-0.0914,0.57,-0.0163,-0.821,0.0312,-0.473,-0.726,0.274,0.63,-0.705,0.288,-0.215,2.51
COCCCNC(=O)[C@@]1(CCS(=O)(=O)c2ccccc2)N=C(c2ccc(OCCCO)cc2)O[C@H]1c1ccccc1CN=[N+]=[N-],0.81,0.64,0.732,0.91,0.582 (inactive),0.448,0.0763,0.528,2.3,0.561,1.22,-0.308,1.12,2.56,1.21,1.17,0.989,1.4,1.53,0.579
C=C1C=C(Br)C2(OCCCO2)[C@H]2OC12 (stereo not given in full),0.0684,-0.491,-0.0068,-0.888,2.51 (inactive),0.0642,-0.148,-0.128,-0.529,-0.0289,-0.404,0.646,-0.71,-1.16,-0.315,0.0354,-1.01,0.442,0.245,0.939
CC(C)NC(=O)[C@@H]1c2ccccc2C(=O)N(Cc2cc(F)cc(C(F)(F)F)c2)[C@H]1c1ccc(CO)cc1,-0.321,0.27,0.0026,-0.448,0.115 (inactive),-0.402,-0.111,0.741,1.34,-0.126,-0.096,-0.556,-0.94,-0.905,-0.194,0.434,-1.41,-1.12,-0.612,2.84
C=CCNC(=O)[C@@H]1[C@H]2C(=O)O[C@H](c3ccccc3)[C@H](c3ccccc3)N2[C@H](c2ccc(O)cc2)[C@@]12C(=O)Nc1ccccc12,0.0756,0.955,-0.0205,-0.989,0.0737 (inactive),-0.246,-0.22,0.55,1.12,0.324,0.502,-0.939,0.516,-0.391,-0.227,0.394,-0.0121,0.981,0.143,0.715
CC(=O)NCCCC[C@@H]1NC(=O)[C@@H]2C[C@H](C(=O)O)[C@H](c3cccc(OCCO)c3)N2C1=O,-0.0626,-0.37,0.947,-1.33,0.274 (inactive),-0.126,-0.146,0.276,0.348,0.0927,1.34,1.31,1.15,2,1.07,0.341,0.041,1.35,1.73,1.2
